Test results taken from PubChem BioAssay AID1159580 (chemical genetic matrix, 2015).
“And” between values parts separate entries of the source, which are not always exact repeats. Equal values may be shown once. The whole screen tested about 5,500 compounds, of which about 2,000 (36%) were called active. Another 18% or so got no clear call; they are omitted. No stated cut-off is given here; in the data, active means normalized growth mostly below about 0.91 (no sharp cut-off); inconclusive means no clear call, values can overlap the other calls; inactive means mostly above about 0.92. The list shows a part of the results.

Assay: chemical genetic growth profiling, strain panel (AID 1159580);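 further: tested at 20 µM; growth read once vehicle control cultures reached saturation at 30 °C; 1 = growth at the plate median or of vehicle wells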
Conditions: S. cerevisiae deletion strains, growth OD

Measured: normalized growth

COC(=O)C[C@H]1C(C)(C)C2(O)OC34CC2C(=O)[C@]1(C)C3CC[C@]1(C)C4=CC(=O)O[C@H]1c1ccoc1 (some centres not stated)
inactive: locus YAL013W, strain DEP1, stronger effect = lower value 1.01 | locus YAL021C, strain ccr4, stronger effect = lower value 0.99 | locus YAL026C, strain drs2, stronger effect = lower value 0.998 | locus YAL030W, strain snc1, stronger effect = lower value 0.99 | locus YBL061C, strain skt5, stronger effect = lower value 0.999 | locus YBR009C, strain hhf1, stronger effect = lower value 1.01 | locus YBR021W, strain FUR4, stronger effect = lower value 0.976 | locus YBR023C, strain chs3, stronger effect = lower value 0.99 | locus YBR171W, strain sec66, stronger effect = lower value 0.973 | locus YBR229C, strain ROT2, stronger effect = lower value 1.01 | locus YBR231C, strain swc5, stronger effect = lower value 0.986 | locus YBR279W, strain paf1, stronger effect = lower value 0.998 | locus YCL011C, strain gbp2, stronger effect = lower value 0.978 | locus YCL016C, strain dcc1, stronger effect = lower value 1 | locus YCL029C, strain bik1, stronger effect = lower value 1.01 | locus YCL061C, strain MRC1, stronger effect = lower value 1.02 | locus YCL069W, strain vba3, stronger effect = lower value 0.977 | locus YCR088W, strain abp1, stronger effect = lower value 0.978 | locus YDL005C, strain med2, stronger effect = lower value 0.991 | locus YDL035C, strain GPR1, stronger effect = lower value 1 | locus YDL040C, strain nat1, stronger effect = lower value 0.973 | locus YDL074C, strain BRE1, stronger effect = lower value 1.01 | locus YDL101C, strain DUN1, stronger effect = lower value 1 | locus YDL134C, strain PPH21, stronger effect = lower value 1.01 | locus YDL185W, strain tfp1, stronger effect = lower value 1.01 | locus YDL192W, strain arf1, stronger effect = lower value 1.01 | locus YDR001C, strain nth1, stronger effect = lower value 0.991 | locus YDR069C, strain doa4, stronger effect = lower value 0.988 | locus YDR101C, strain arx1, stronger effect = lower value 1.01 | locus YDR137W, strain rgp1, stronger effect = lower value 1.03 | locus YDR150W, strain NUM1, stronger effect = lower value 0.993 | locus YDR159W, strain sac3, stronger effect = lower value 0.973 | locus YDR162C, strain NBP2, stronger effect = lower value 1.02 | locus YDR195W, strain ref2 0.963 | locus YDR297W, strain sur2, stronger effect = lower value 0.994 | locus YDR318W, strain mcm21, stronger effect = lower value 1 | locus YDR334W, strain swr1, stronger effect = lower value 0.975 | locus YDR335W, strain msn5, stronger effect = lower value 0.983 | locus YDR388W, stronger effect = lower value 1 | locus YDR392W, strain spt3, stronger effect = lower value 0.952 | locus YDR502C, strain sam2, stronger effect = lower value 0.994 | locus YEL003W, strain gim4, stronger effect = lower value 0.992 | locus YEL037C, strain rad23, stronger effect = lower value 0.98 | locus YEL061C, strain CIN8 (second series), stronger effect = lower value 0.972 | locus YER015W, strain faa2, stronger effect = lower value 0.996 | locus YER016W, strain bim1, stronger effect = lower value 0.984 | locus YER110C, stronger effect = lower value 1.02 | locus YER111C, strain swi4, stronger effect = lower value 0.985 | locus YER155C, strain BEM2 (second series), stronger effect = lower value 0.993 | locus YER155C, strain BEM2, stronger effect = lower value 0.992 | locus YER167W, strain BCK2, stronger effect = lower value 0.996 | locus YFR010W, strain ubp6, stronger effect = lower value 0.974 | locus YGL078C, strain dbp3, stronger effect = lower value 1.02 | locus YGL086W, strain mad1, stronger effect = lower value 0.99 | locus YGL167C, strain pmr1, stronger effect = lower value 1 | locus YGL173C, strain kem1, stronger effect = lower value 0.988 | locus YGL227W, strain vid30, stronger effect = lower value 0.983 | locus YGL240W, strain doc1, stronger effect = lower value 0.971 | locus YGL248W, strain PDE1, stronger effect = lower value 1.01 | locus YGL253W, strain hxk2, stronger effect = lower value 0.968 | locus YGR135W, strain pre9, stronger effect = lower value 1.01 | locus YGR252W, strain gcn5, stronger effect = lower value 1.05 | locus YHR013C, strain ard1, stronger effect = lower value 0.988 | locus YHR027C, strain rpn1, stronger effect = lower value 0.99 | locus YHR030C, strain SLT2, stronger effect = lower value 1 and 0.968 | locus YHR079C, strain IRE1 (second series), stronger effect = lower value 1.01 | locus YHR079C, strain IRE1, stronger effect = lower value 0.972 | locus YHR094C, strain hxt1, stronger effect = lower value 1.02 | locus YHR129C, strain ARP1, stronger effect = lower value 1 | locus YHR142W, strain chs7, stronger effect = lower value 0.975 | locus YHR200W, strain rpn10, stronger effect = lower value 1 | locus YIL066C, strain RNR3, stronger effect = lower value 1.01 | locus YIL073C, strain SPO22, stronger effect = lower value 1.01 | locus YIL125W, strain kgd1, stronger effect = lower value 1.01 | locus YIR030C, strain dcg1, stronger effect = lower value 1.01 | locus YJL092W, strain hpr5, stronger effect = lower value 0.98 | locus YJL095W, strain BCK1 (second series), stronger effect = lower value 0.988 | locus YJL095W, strain BCK1, stronger effect = lower value 0.982 and 0.98 | locus YJL115W, strain asf1, stronger effect = lower value 0.984 | locus YJL129C, strain trk1, stronger effect = lower value 1 | locus YJL134W, strain LCB3, stronger effect = lower value 1 | locus YJL154C, strain vps35, stronger effect = lower value 0.989 | locus YJL164C, strain tpk1, stronger effect = lower value 1 | locus YJL166W, strain qcr8, stronger effect = lower value 0.986 | locus YJL168C, strain set2, stronger effect = lower value 0.996 | locus YJL187C, strain SWE1 (second series), stronger effect = lower value 1.01 | locus YJL187C, strain SWE1, stronger effect = lower value 1.01
